{"source": "PubChem BioAssay AID624352", "about": "(Sanford-Burnham Center for Chemical Genomics, 2012)", "note": "Screen size: about 360,000 compounds; about 2,600 (0.72%) were called active. Many of the other results were omitted from the sample, so actives are more common in it than they were. Unmarked numbers belong to inactive results.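 The calls were made as follows: active = inhibition of the luminescence signal of 40% or more relative to plate controls, in a single-dose primary screen at 18.75 µM; inactive = the rest.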", "data": [{"experiment": "blockers of HIF-2a driven luciferase – luminescence, 786-0 RCC cells, primary screen (AID 624352)", "settings": "786-0 RCC cells HIF-2a reporter, overnight, at 18.8 µM, hits give high values", "values": [{"smiles": "CC(OC(=O)c1ccccc1NCCO)C(=O)Nc1ccnn1C(C)C", "note": "(stereo not given)", "inhibition": "10%"}, {"smiles": "CCC1Oc2ccccc2N(CC(=O)NCCCN2CCN(CC)CC2)C1=O", "note": "(stereo not given)", "inhibition": "4.83%"}, {"smiles": "COc1ccc(CCNS(=O)(=O)c2ccc(F)cc2)cc1OC", "inhibition": "9.4%"}, {"smiles": "CCCc1[nH]nc2c1C(c1ccc(Br)s1)C(C#N)=C(N)O2", "note": "(stereo not given)", "inhibition": "80.8% (active)"}, {"smiles": "O=S(=O)(N/N=C\\c1cccn1-c1ccccc1)c1ccc2ccccc2c1", "inhibition": "9.64%"}, {"smiles": "Cc1ccc(S(=O)(=O)NCC(=O)N(CC(=O)NCC2CCCO2)c2cccc(F)c2)cc1", "note": "(stereo not given)", "inhibition": "8.25%"}, {"smiles": "CC(C)Cn1cnc2c(SCc3ccc(Cl)cc3)nc(N)nc21", "inhibition": "-109%"}, {"smiles": "O=S1(=O)CC(N2CCN(Cc3ccccc3F)CC2)CN1Cc1cn(Cc2cccc(C(F)(F)F)c2)nn1", "note": "(stereo not given)", "inhibition": "1.15%"}, {"smiles": "CN(C(=O)CN1C(=O)/C(=C/c2ccc(Cl)cc2)SC1=S)C1CCS(=O)(=O)C1", "note": "(stereo not given)", "inhibition": "-14%"}, {"smiles": "Cc1ccc(-c2cnc(NC(=O)CCC(=O)N(C)Cc3ccccc3)n2C)cc1", "inhibition": "-43.9%"}, {"smiles": "Cc1cc(C)cc(N(CC(=O)NCCSCc2ccco2)S(C)(=O)=O)c1", "inhibition": "15.8%"}, {"smiles": "COc1cc(SC)ccc1C(=O)Nc1nc(C)cs1", "inhibition": "77.6% (active)"}, {"smiles": "NC(N)=Nc1nc2ccc(Br)cc2c(=O)[nH]1", "inhibition": "-20.2%"}, {"smiles": "COC(=O)c1c(NC(=O)C2CC(C)=C(C)CC2C(=O)O)sc2c1CCCCC2", "note": "(stereo not given)", "inhibition": "16%"}, {"smiles": "O=C(COc1nsnc1N1CCOCC1)Nc1ccccc1Cl", "inhibition": "-40.8%"}, {"smiles": "N#C/C(=C/c1cccc([N+](=O)[O-])c1)c1nnc2n1CCCCC2", "inhibition": "40.7% (active)"}, {"smiles": "NC[C@H](Cc1ccccc1)NCCc1cc(C(F)(F)F)cc(C(F)(F)F)c1", "inhibition": "8.13%"}, {"smiles": "CCOC(=O)c1c(C)[nH]c(C2=NNC(=NC(C)COC)SC2)c1C", "note": "(stereo not given)", "inhibition": "-141%"}, {"smiles": "CCOc1ccc(OCC(=O)Nc2c3c(nn2C(C)(C)C)CS(=O)(=O)C3)cc1", "inhibition": "-1.94%"}, {"smiles": "Cc1ccc(OCC(=O)c2cc(C)n(Cc3ccco3)c2C)c([N+](=O)[O-])n1", "inhibition": "48.1% (active)"}, {"smiles": "CCOc1ccc(CN2CCN(Cc3ccc4cc(F)ccc4n3)CC2CCO)cc1", "note": "(stereo not given)", "inhibition": "12.7%"}, {"smiles": "O=C(c1cn(-c2ccccc2)nc1-c1cccnc1)N1CCN(S(=O)(=O)c2ccccc2F)CC1", "inhibition": "9.12%"}, {"smiles": "Cn1c(=O)c2ccccc2n(CC(=O)Nc2ccc3c(c2)OCCO3)c1=O", "inhibition": "0.929%"}, {"smiles": "O=C(CCCn1c(=O)oc2ccccc21)Nc1cccnc1", "inhibition": "2.59%"}, {"smiles": "CC(C)(C)C(=O)NC(NC(=S)Nc1ccc(S(N)(=O)=O)cc1)C(Cl)(Cl)Cl", "note": "(stereo not given)", "inhibition": "5.45%"}, {"smiles": "Cc1cccc(CS(=O)(=O)c2ncc(Cl)c(C(=O)Nc3ccc(F)cc3)n2)c1", "inhibition": "86.1% (active)"}, {"smiles": "CC1CCCN(C(=O)c2ccc3c(c2)C(=O)N(CCC2=CCCCC2)C3=O)C1", "note": "(stereo not given)", "inhibition": "2.05%"}, {"smiles": "O=C(O)c1ccc(N/N=C/c2ccc3ncccc3c2)cc1", "inhibition": "54.5% (active)"}, {"smiles": "O=[N+]([O-])c1ccc(CN2CC(N3CC=CC3)CS2(=O)=O)cc1", "note": "(stereo not given)", "inhibition": "3.7%"}, {"smiles": "Brc1ccc2c(c1)[C@H]1OCC[C@H]1[C@@H](c1cccs1)N2", "inhibition": "-2.71%"}, {"smiles": "Cc1ccc(C(=O)Nc2c(-c3ccccc3)[nH][nH]c2=O)cc1", "inhibition": "-3.55%"}, {"smiles": "NC(c1csc(NC(=O)Nc2ccccc2Oc2ccccc2)n1)c1ccccc1Cl", "note": "(stereo not given)", "inhibition": "24.3%"}, {"smiles": "O=C1C=CC(=O)N1c1ccc(N2CCCCC2)cc1", "inhibition": "69.5% (active)"}, {"smiles": "O=C(/C=C/Sc1ncn[nH]1)c1ccc(Cl)cc1", "inhibition": "88.1% (active)"}, {"smiles": "CC(C)Cn1c(N)c(C(=O)COC(=O)C2CCCN2C(=O)c2cccs2)c(=O)n(C)c1=O", "note": "(stereo not given)", "inhibition": "4.33%"}, {"smiles": "O=[N+]([O-])/C=C/c1ccc2c(ccn2Cc2ccccc2)c1", "inhibition": "92.5% (active)"}, {"smiles": "CC1(C)C2CCC13CS(=O)(=O)NC3C2", "note": "(stereo not given)", "inhibition": "14.9%"}, {"smiles": "N#Cc1ccc(OCC(=O)Nc2nc(-c3ccccn3)cs2)cc1", "inhibition": "21.4%"}, {"smiles": "COC(=O)Cc1[nH]n(-c2nc3ccccc3s2)c(=O)c1C(C)=Nc1ccc(OC)cc1", "inhibition": "80.1% (active)"}, {"smiles": "O=C(NC(=S)Nc1ccc(Cl)cc1Cl)C1CC1", "inhibition": "-294%"}, {"smiles": "Cc1ccnc(NC(=O)CCNS(=O)(=O)c2ccc(C)c(C)c2)c1", "inhibition": "-176%"}, {"smiles": "O=C(COC(=O)c1cccc(Cl)c1)NC1CCCCCCC1", "inhibition": "6.27%"}, {"smiles": "COC(=O)c1cc(C(=O)NC(C)C2CC3CCC2C3)cc([N+](=O)[O-])c1", "note": "(stereo not given)", "inhibition": "18.1%"}, {"smiles": "CC(NCC(=O)Nc1ccccc1C(=O)NC1CC1)c1ccccc1Cl", "note": "(stereo not given)", "inhibition": "3.17%"}, {"smiles": "Cc1ccsc1C(=O)OCC(=O)c1cc(C)n(CC2CCCO2)c1C", "note": "(stereo not given)", "inhibition": "64.7% (active)"}, {"smiles": "COc1ccc(CNC(=O)COC(=O)c2sccc2C)cc1OC", "inhibition": "-10.1%"}, {"smiles": "CCCn1c(C)cc(C(=O)COC(=O)c2c(C)nn(-c3ccccc3)c2C)c1C", "inhibition": "-28.6%"}, {"smiles": "CCCCN(C(=O)CCNC(=O)NC12CC3CC(CC(C3)C1)C2)c1c(N)n(CCCC)c(=O)[nH]c1=O", "inhibition": "4.48%"}, {"smiles": "Oc1c(CN2CCOCC2)ccc(CN2CCOCC2)c1O", "inhibition": "9.75%"}, {"smiles": "O=C1C(Cl)=C(Oc2ccccc2)C(=O)c2ccccc21", "inhibition": "88.1% (active)"}, {"smiles": "COc1ccc(C(CNC(=O)c2ccc(S(=O)(=O)Nc3ccccc3F)cc2)N(C)C)cc1", "note": "(stereo not given)", "inhibition": "4.08%"}, {"smiles": "Nc1nc(Br)c2ccccc2c1-c1ccc(F)cc1", "inhibition": "5.57%"}, {"smiles": "Cn1c(=NC(=O)c2ccc3c(c2)OCCO3)sc2cc(S(C)(=O)=O)ccc21", "inhibition": "-28.1%"}, {"smiles": "O=C(O)c1cccc(N=NN2CCCCCC2)c1", "inhibition": "42.7% (active)"}, {"smiles": "O=C(O)c1ccc(N=NN2CCOCC2)cc1", "inhibition": "10.1%"}, {"smiles": "O=C(c1ccccc1)C(O)(CN1CCCCC1)c1ccccc1", "note": "(stereo not given)", "inhibition": "13.3%"}, {"smiles": "COc1ccc(CNc2c(CO)cnc3c2cnn3C)cc1", "inhibition": "17.6%"}, {"smiles": "CCN(CC)S(=O)(=O)c1ccc(NC(=O)c2cnc(C)cn2)cc1", "inhibition": "11%"}, {"smiles": "CCN(CC)S(=O)(=O)c1ccc(NC(=O)c2cccnc2Cl)c(NC(=O)c2cccnc2Cl)c1", "inhibition": "86.1% (active)"}, {"smiles": "Cc1ccc(CNC(=O)c2cccnc2Cl)cc1", "inhibition": "2.18%"}]}]}
